According to PubChem BioAssay (NCI):
The panel holds about 83,000 compounds, 20% with a hit somewhere; the sample as a whole holds those more often.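 Activity criterion: percent growth below 10, measured after cells in 96-well plates were exposed to a single compound concentration for 48 hours.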 Activity calls are given as the source filed them.

What was measured:
Experiment in all cases: NCI-60 one-dose screen, 48 h (100 = growth as untreated, 0 = no growth, -100 = all killed)
Conditions in all cases: 10 µM unless noted
[1] = test system: HCT-15 colon
[2] = test system: HT29 colon
[3] = test system: SNB-75 CNS
[4] = test system: SNB-19 CNS
[5] = test system: PC-3 prostate
[6] = test system: SK-MEL-5 melanoma
[7] = test system: UACC-62 melanoma
[8] = test system: LOX IMVI melanoma
[9] = test system: SK-MEL-28 melanoma
[10] = test system: SK-MEL-2 melanoma
[11] = test system: EKVX NSCLC
[12] = test system: SN12C renal
[13] = test system: UO-31 renal
[14] = test system: TK-10 renal
[15] = test system: ACHN renal
[16] = test system: CAKI-1 renal
[17] = test system: A498 renal
[18] = test system: CCRF-CEM leukemia
[19] = test system: MOLT-4 leukemia

Measured: growth

COc1ccc(C(=O)Nc2ncc(Cc3ccc(Cl)cc3)s2)cc1
inactive: [3] 20% | [4] 23.9% | [5] 22.7% | [7] 33.5% | [8] 19.8% | [9] 52.3% | [10] 23.9% | [11] 36.5% | [12] 24.8% | [13] 37.4% | [14] 58.9% | [15] 25.6% | [16] 18.4% | [18] 14.5% | [19] 12.3%
active: [1] 8.72% | [2] 6.03% | [6] -1.16% | [17] -18.5%

N[C@@H]1CCC[C@H]1NCCCCN1C(=O)c2cccc3cc([N+](=O)[O-])cc(c23)C1=O
active: [18] 1.99% | [19] -3.36%
inactive: [1] 59.9% | [2] 14.3% | [3] 38.1% | [4] 39.1% | [5] 39% | [6] 62.4% | [8] 14.9% | [9] 85.7% | [10] 78.2% | [11] 61.5% | [12] 27.4% | [14] 44.1% | [15] 13.3% | [16] 97.7% | [17] 52.8%

Cc1ccc(OCCOCCOCCOc2ccc(C)n(O)c2=S)c(=S)n1O
inactive: [1] 35.8% | [2] 30% | [3] 59.2% | [4] 33.8% | [5] 34.7% | [6] 58.3% | [7] 15.6% | [8] 30.5% | [9] 48.8% | [10] 57% | [11] 24.9% | [12] 28.7% | [13] 42% | [14] 64% | [15] 44.6% | [16] 31.7% | [17] 52.5% | [18] 11.2% | [19] 10.7%

O=C(Nc1ccc(Nc2ccncc2)cc1)c1ccc(Nc2ccnc3ccc([N+](=O)[O-])cc23)cc1
inactive: [1] 99.3% | [2] 102% | [3] 97.8% | [4] 117% | [5] 80.3% | [6] 97.5% | [7] 101% | [8] 90.6% | [9] 109% | [10] 111% | [11] 107% | [12] 113% | [13] 95.7% | [14] 140% | [15] 100% | [16] 105% | [17] 130% | [18] 63.9% | [19] 40.7%

COC12C=C/C(=C(/C(=O)OCc3csc(SC)n3)C(=O)CCCCCCCCC3(OC)C=C/C(=C(/C(=O)OCc4cnc(SC)s4)C(=O)CCCCCCCC1)O3)O2 (centres undefined)
inactive: [1] 76.8% | [2] 27.5% | [3] 98.3% | [4] 47.3% | [5] 27.4% | [6] 11.3% | [9] 36.3% | [10] 55.8% | [11] 33.5% | [12] 28.9% | [13] 43.5% | [14] 47.6% | [16] 68% | [17] 34.9% | [18] 14.6%
active: [7] 6.98% | [8] -22.9% | [15] 6% | [19] 1.34%

O=C(/C=C/c1ccccc1)c1ccc(-n2cc(CN3CCN(c4cc5c(cc4F)c(=O)c(C(=O)O)cn5C4CC4)CC3)nn2)cc1
inactive: [1] 91.6% | [2] 79.2% | [3] 72.3% | [4] 72% | [5] 79.3% | [6] 77.6% | [8] 36.2% | [9] 88.2% | [10] 96.8% | [11] 94% | [12] 45.8% | [13] 62.5% | [14] 83.3% | [16] 61.4% | [17] 52.2% | [18] 64.9% | [19] 84.1%

COC(=O)c1c2c(c(C)[n+]([O-])c1C)C(=O)C(NCc1ccccc1)=CC2=O
inactive: [2] 12.7% | [3] 125% | [9] 61.3% | [10] 23.6% | [11] 34% | [13] 42.1% | [14] 113% | [15] 35.4% | [16] 22.3% | [17] 98.6% | [18] 21.9% | [19] 16.4%
active: [1] 5.71% | [4] 7.59% | [5] 8.92% | [6] -84.9% | [7] -16.6% | [8] 8.65% | [12] 2.86%

COc1ccc(C2C3=C(COC3=O)N(CCO)c3cc4c(cc32)OCO4)cc1OC (centres undefined)
inactive: [1] 77% | [2] 39.9% | [3] 71% | [4] 88.1% | [5] 58.3% | [6] 67.9% | [7] 71.8% | [8] 77.2% | [9] 89% | [10] 93.2% | [11] 96.1% | [12] 94.8% | [13] 95.9% | [14] 105% | [15] 101% | [16] 98.4% | [17] 79% | [18] 65.2% | [19] 88.5%

COC12C=C/C(=C(/C(=O)OCCSc3ccnn3C)C(=O)CCCCCCCCC3(OC)C=C/C(=C(/C(=O)OCCSc4ccnn4C)C(=O)CCCCCCCC1)O3)O2
active: [1] -19.5% | [6] -70% | [7] -56.3% | [8] -68.6% | [9] -9.65% | [11] 9.41% | [12] -4.94% | [15] 4.65% | [17] -53.5% | [19] -0.956%
inactive: [2] 11.9% | [3] 56.8% | [4] 32.9% | [5] 15.8% | [10] 12.3% | [14] 39.9% | [16] 26.6% | [18] 11.1%

Nc1nc(C(=O)N/N=C/c2ccc(F)cc2)nn1-c1ccc(S(N)(=O)=O)cc1
inactive: [1] 108% | [2] 98.5% | [3] 83.1% | [4] 95.2% | [5] 107% | [6] 107% | [7] 94.4% | [8] 94.1% | [9] 107% | [10] 104% | [11] 101% | [12] 93.8% | [13] 81.4% | [14] 99.4% | [16] 90.4% | [17] 100% | [18] 112% | [19] 111%

CCn1cc(C(=O)O)c(=O)c2cc(F)c(N3CCN(CC(=O)Nc4ccccc4)C(C)C3)c(F)c21 (centres undefined)
inactive: [1] 101% | [2] 108% | [3] 86.1% | [4] 99.1% | [5] 93.2% | [6] 99.2% | [7] 78.2% | [8] 88.5% | [9] 97% | [10] 122% | [11] 104% | [12] 103% | [13] 76.5% | [14] 108% | [15] 97.8% | [16] 87% | [17] 73.4% | [18] 96.7% | [19] 107%

CC1(/C=C/c2ccc(-c3ccccc3)cc2)CCn2cnc3ncnc(c32)N1O (centres undefined)
inactive: [1] 21.5% | [2] 30% | [3] 36.3% | [4] 26.7% | [5] 42.4% | [9] 29.7% | [10] 38.8% | [12] 20.2% | [14] 34.1% | [17] 19% | [18] 11.8% | [19] 14.2%
active: [6] -6.47% | [7] 0.915% | [8] 9.21% | [13] -5.45% | [16] 4.49%

CS(=O)(=O)Nc1cc(-c2ccc3ncnc(Nc4ccc(F)c(Cl)c4)c3c2)ccc1Cl
active: [17] 6.7%
inactive: [1] 41.3% | [2] 34.8% | [3] 30.5% | [4] 57.6% | [5] 36.8% | [6] 28.8% | [7] 53.8% | [8] 37.9% | [9] 57.1% | [10] 62.5% | [11] 20.9% | [12] 52.7% | [13] 36.5% | [14] 17.3% | [15] 27.2% | [16] 18.1% | [18] 30.2% | [19] 40.2%
